The text below walks through data of PubChem BioAssay AID2015 (National Center for Advancing Translational Sciences (NCATS), 2009).

This is one part of the list. Inconclusive results are not listed. The source made the active and inactive calls. The call rests on the fitted dose curve; in most records, active means well fitted inhibition curve with a large enough effect; inconclusive means small, poorly fitted or top-dose-only effect; inactive means flat fitted curve, though single readings scatter.

For the assay, the target named is Galactokinase (Homo sapiens) (UniProt P51570). Briefly: Confirmation Assay for Inhibitors of Human Galactokinase (GALK). Particulars: purified GALK, Kinase-Glo ATP depletion luminescence; series mostly up to 115 µM. The text has this: NIH Molecular Libraries Probe Production Centers Network [MLPCN] NIH Chemical Genomics Center [NCGC] MLPCN Grant: R03 MH085689-01 Assay Submitter (PI): Kent Lai (University of Utah School of Medicine, 50 N Mario Capecchi Drive, Salt Lake City, UT 84132) NCGC Assay Overview Inherited deficiency of galactose-1-phosphate uridyltransferase (GALT) can result in a potentially lethal disorder called Classic Galactosemia (OMIM 230400). Several lines of evidence indicate that an elevated level of galactose-1-phosphate (gal-1-p), the product of galactokinase (GALK), is a major, if not sole, pathogenic mechanism in patients with classic galactosemia. Therefore, finding inhibitors of GALK is a potential novel therapy for this inherent metabolic disease and is the long term goal of this project. Active compounds observed in the qHTS GALK assay (AID: 1868) were cherry picked and re-screened for validation. GALK (provided by Kent Lai) was assayed using ATP and D-(+)-Galactose (Sigma-Aldrich cat# G0750) as substrates. Promega Kinase-Glo Plus (cat# V3774) technology was used to detect the residual ATP following kinetic reaction. Briefly, the Kinase-Glo Plus contains Ultra-Glo [1] luciferase and D-luciferin which generates a bioluminescence signal from the remaining ATP. Kinase reactions with and without GALK were used as negative and positive controls together with Protein Tyrosine Phosphatase CD45 inhibitor (EMD Bioscience cat# 540215) which is shown to inhibit GALK activity.
Sequence of Galactokinase (Homo sapiens) (P51570 whole entry, looked up): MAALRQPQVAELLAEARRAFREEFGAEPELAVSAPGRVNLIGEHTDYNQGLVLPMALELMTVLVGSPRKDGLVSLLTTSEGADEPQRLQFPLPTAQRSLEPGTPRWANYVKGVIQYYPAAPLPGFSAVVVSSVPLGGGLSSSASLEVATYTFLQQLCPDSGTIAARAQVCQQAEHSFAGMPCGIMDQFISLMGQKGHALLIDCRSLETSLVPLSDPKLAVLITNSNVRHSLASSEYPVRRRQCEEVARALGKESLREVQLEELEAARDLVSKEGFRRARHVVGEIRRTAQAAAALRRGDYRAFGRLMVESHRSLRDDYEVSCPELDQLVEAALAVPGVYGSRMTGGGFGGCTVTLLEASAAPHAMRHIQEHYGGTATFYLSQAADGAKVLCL
NCGC Assay Protocol Summary: Three uL/well of ATP-buffer solution (35 uM ATP, 20mM HEPES pH8.0, 5 mM MgCl2, 60 mM NaCl, 1 mM DTT, 0.01% BSA final concentration) was dispensed into 1536-well, assay plates (Greiner, solid white medium-binding plates) with Aurora Discovery BioRAPTR Flying Reagent Dispenser (FRD; Beckton-Dickenson). Compound and control solution (23 nL) was transferred to the assay plate using the Kalypsys 1536-pin tool apparatus. One uL/well GALK-galactose solution (5 nM GALK, 100 uM galactose, 20 mM HEPES pH8.0, 5 mM MgCl2, 60 mM NaCl, 1 mM DTT, 0.01% BSA final concentration) was then added using the FRD yielding a total kinase reaction volume of 4 uL/ well. After 1 hour of room temperature incubation, 4 uL Kinase-Glo Plus reagent was added for a final assay volume of 8 uL/well. Luminescence was detected with the ViewLux plate reader (Perkin Elmer, Waltham, MA) after 2 min incubation using a 1 sec exposure time and 2x binning.
For the compound `N#Cc1c(N2CCCCC2)nc(N)c2c(N)nc(SCC(=O)O)cc12`, the Potency is 21.1 µM (active).

Take `Oc1c(Cl)cc(Cl)c(Cl)c1Cc1c(O)c(Cl)cc(Cl)c1Cl`: the Potency is 21.1 µM (active).

`N#C/C(=C(/O)Cc1cccc2ccccc12)c1nc2ccccc2s1`: the Potency was 33.5 µM (active).

Consider `CCOC(=O)c1c(C)[nH]c2c1-c1ccccc1C(=O)C2=O`, for which the Potency is 1.68 µM (active).

With `COc1cccc2cc(-c3cc(=O)oc4cc(C)c(O)cc34)oc12`, the Potency entry was “inactive”.

Regarding `CCS(=O)(=O)C1=NSC2=NC(=O)/C(=C\c3ccc(OS(=O)(=O)c4ccccc4)cc3)C(=N)N21`, the Potency is 26.6 µM (active).
